Reference: PubChem BioAssay AID1159580 (chemical genetic matrix, 2015)
“And” between values parts separate entries of the source, which are not always exact repeats. Equal values may be shown once. Among all 5,500 compounds or so, about 2,000 (36%) were called active. Roughly 18% stayed inconclusive and do not appear here. No stated cut-off is given here; in the data, active means normalized growth mostly below about 0.91 (no sharp cut-off); inconclusive means no clear call, values can overlap the other calls; inactive means mostly above about 0.92. The list shows a part of the results.

Test: chemical genetic growth profiling, strain panel (AID 1159580);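 further: tested at 20 µM; growth read once vehicle control cultures reached saturation at 30 °C; 1 = growth at the plate median or of vehicle wells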
Details: S. cerevisiae deletion strains, growth OD

Measured: normalized growth

CC1(C)O[C@H]2CC(=O)OC[C@]23[C@H]2CC[C@@]4(C)[C@H](c5ccoc5)OC(=O)[C@H]5O[C@]54[C@]2(C)C(=O)C[C@@H]13
active: locus YBR021W, strain FUR4, stronger effect = lower value 1.21 [resistant]
inactive: locus YAL013W, strain DEP1, stronger effect = lower value 1.02 | locus YAL021C, strain ccr4, stronger effect = lower value 0.982 | locus YAL026C, strain drs2, stronger effect = lower value 0.99 | locus YAL030W, strain snc1, stronger effect = lower value 0.98 | locus YBL061C, strain skt5, stronger effect = lower value 0.987 | locus YBR009C, strain hhf1, stronger effect = lower value 0.968 | locus YBR023C, strain chs3, stronger effect = lower value 0.995 | locus YBR171W, strain sec66, stronger effect = lower value 0.964 | locus YBR229C, strain ROT2, stronger effect = lower value 1.01 | locus YBR231C, strain swc5, stronger effect = lower value 1 | locus YBR279W, strain paf1, stronger effect = lower value 0.992 | locus YCL011C, strain gbp2, stronger effect = lower value 0.98 | locus YCL016C, strain dcc1, stronger effect = lower value 0.99 | locus YCL029C, strain bik1, stronger effect = lower value 0.976 | locus YCL061C, strain MRC1, stronger effect = lower value 0.974 | locus YCL069W, strain vba3, stronger effect = lower value 0.969 | locus YCR088W, strain abp1, stronger effect = lower value 0.984 | locus YDL005C, strain med2, stronger effect = lower value 0.962 | locus YDL035C, strain GPR1, stronger effect = lower value 1.02 | locus YDL040C, strain nat1, stronger effect = lower value 0.984 | locus YDL074C, strain BRE1, stronger effect = lower value 0.992 | locus YDL101C, strain DUN1, stronger effect = lower value 0.985 | locus YDL134C, strain PPH21, stronger effect = lower value 1.01 | locus YDL185W, strain tfp1, stronger effect = lower value 0.962 | locus YDL192W, strain arf1, stronger effect = lower value 0.988 | locus YDR001C, strain nth1, stronger effect = lower value 0.984 | locus YDR069C, strain doa4, stronger effect = lower value 0.989 | locus YDR101C, strain arx1, stronger effect = lower value 0.998 | locus YDR137W, strain rgp1, stronger effect = lower value 1.01 | locus YDR150W, strain NUM1, stronger effect = lower value 0.994 | locus YDR159W, strain sac3, stronger effect = lower value 0.99 | locus YDR162C, strain NBP2, stronger effect = lower value 1.02 | locus YDR195W, strain ref2 0.967 | locus YDR297W, strain sur2, stronger effect = lower value 1.01 | locus YDR318W, strain mcm21, stronger effect = lower value 0.994 | locus YDR334W, strain swr1, stronger effect = lower value 0.958 | locus YDR335W, strain msn5, stronger effect = lower value 0.986 | locus YDR388W, stronger effect = lower value 1.01 | locus YDR392W, strain spt3, stronger effect = lower value 0.986 | locus YDR502C, strain sam2, stronger effect = lower value 0.99 | locus YEL003W, strain gim4, stronger effect = lower value 0.981 | locus YEL037C, strain rad23, stronger effect = lower value 0.971 | locus YEL061C, strain CIN8 (second series), stronger effect = lower value 0.991 | locus YEL061C, strain CIN8, stronger effect = lower value 1 | locus YER015W, strain faa2, stronger effect = lower value 0.989 | locus YER016W, strain bim1, stronger effect = lower value 0.98 | locus YER110C, stronger effect = lower value 0.975 | locus YER111C, strain swi4, stronger effect = lower value 0.95 | locus YER155C, strain BEM2 (second series), stronger effect = lower value 0.952 | locus YER155C, strain BEM2, stronger effect = lower value 0.995 | locus YER167W, strain BCK2, stronger effect = lower value 1 | locus YFR010W, strain ubp6, stronger effect = lower value 0.986 | locus YGL078C, strain dbp3, stronger effect = lower value 0.985 | locus YGL086W, strain mad1, stronger effect = lower value 0.993 | locus YGL167C, strain pmr1, stronger effect = lower value 0.975 | locus YGL173C, strain kem1, stronger effect = lower value 0.982 | locus YGL227W, strain vid30, stronger effect = lower value 0.987 | locus YGL240W, strain doc1, stronger effect = lower value 0.962 | locus YGL248W, strain PDE1, stronger effect = lower value 1.02 | locus YGL253W, strain hxk2, stronger effect = lower value 1.01 | locus YGR135W, strain pre9, stronger effect = lower value 1 | locus YGR229C, strain SMI1, stronger effect = lower value 1.04 | locus YGR252W, strain gcn5, stronger effect = lower value 1.07 | locus YHR013C, strain ard1, stronger effect = lower value 0.95 | locus YHR027C, strain rpn1, stronger effect = lower value 0.993 | locus YHR030C, strain SLT2, stronger effect = lower value 1 and 1.01 | locus YHR079C, strain IRE1 (second series), stronger effect = lower value 0.98 | locus YHR079C, strain IRE1, stronger effect = lower value 1.03 | locus YHR094C, strain hxt1, stronger effect = lower value 0.984 | locus YHR129C, strain ARP1, stronger effect = lower value 1 | locus YHR142W, strain chs7, stronger effect = lower value 0.973 | locus YHR200W, strain rpn10, stronger effect = lower value 0.987 | locus YIL066C, strain RNR3, stronger effect = lower value 1.02 | locus YIL073C, strain SPO22, stronger effect = lower value 0.932 | locus YIL125W, strain kgd1, stronger effect = lower value 0.997 | locus YIR030C, strain dcg1, stronger effect = lower value 0.984 | locus YJL092W, strain hpr5, stronger effect = lower value 0.962 | locus YJL095W, strain BCK1 (second series), stronger effect = lower value 0.966 | locus YJL095W, strain BCK1, stronger effect = lower value 0.985 and 1.03 | locus YJL115W, strain asf1, stronger effect = lower value 0.95 | locus YJL129C, strain trk1, stronger effect = lower value 0.973 | locus YJL134W, strain LCB3, stronger effect = lower value 1 | locus YJL154C, strain vps35, stronger effect = lower value 0.975 | locus YJL164C, strain tpk1, stronger effect = lower value 0.986 | locus YJL166W, strain qcr8, stronger effect = lower value 0.979 | locus YJL168C, strain set2, stronger effect = lower value 0.989 | locus YJL187C, strain SWE1 (second series), stronger effect = lower value 0.996 | locus YJL187C, strain SWE1, stronger effect = lower value 0.967 | locus YJR043C, strain POL32, stronger effect = lower value 1.05 | locus YJR066W, strain TOR1, stronger effect = lower value 0.946 | locus YJR075W, strain HOC1, stronger effect = lower value 0.989 | locus YKL009W, strain mrt4, stronger effect = lower value 0.963 | locus YKL068W, stronger effect = lower value 0.987 | locus YKL085W, strain MDH1 (second series), stronger effect = lower value 0.992 | locus YKL085W, strain MDH1, stronger effect = lower value 0.992 | locus YKL160W, strain elf1, stronger effect = lower value 1 | locus YKR001C, strain vps1, stronger effect = lower value 0.985 | locus YKR026C, strain gcn3, stronger effect = lower value 0.998 | locus YKR091W, strain srl3, stronger effect = lower value 0.98 | locus YLL001W, strain dnm1, stronger effect = lower value 0.959 | locus YLL026W, stronger effect = lower value 0.988 | locus YLL041C, strain sdh2, stronger effect = lower value 0.97 | locus YLR027C, strain aat2, stronger effect = lower value 0.965 | locus YLR039C, strain RIC1, stronger effect = lower value 1.01 | locus YLR058C, strain SHM2, stronger effect = lower value 1 | locus YLR102C, strain apc9, stronger effect = lower value 0.983 | locus YLR113W, strain HOG1, stronger effect = lower value 1.04 | locus YLR221C, strain rsa3, stronger effect = lower value 1 | locus YLR258W, strain gsy2, stronger effect = lower value 0.996 | locus YLR262C, strain YPT6 (second series), stronger effect = lower value 1.01 | locus YLR262C, strain YPT6, stronger effect = lower value 1 | locus YLR268W, strain sec22, stronger effect = lower value 0.961 | locus YLR320W, strain mms22, stronger effect = lower value 0.992 | locus YLR330W, strain CHS5, stronger effect = lower value 0.998 | locus YLR342W, strain FKS1 (second series), stronger effect = lower value 1.07 | locus YLR342W, strain FKS1, stronger effect = lower value 0.975 | locus YLR357W, strain rsc2, stronger effect = lower value 0.99 | locus YLR370C, strain arc18, stronger effect = lower value 0.97 | locus YLR371W, strain rom2, stronger effect = lower value 0.98 | locus YLR384C, strain iki3, stronger effect = lower value 0.999 | locus YLR418C, strain cdc73, stronger effect = lower value 0.994 | locus YML016C, strain PPZ1, stronger effect = lower value 1.01 | locus YML032C, strain rad52, stronger effect = lower value 1.01 | locus YML120C, strain ndi1, stronger effect = lower value 0.969 | locus YML124C, strain tub3, stronger effect = lower value 0.99 | locus YMR058W, strain fet3, stronger effect = lower value 0.974 | locus YMR078C, strain ctf18, stronger effect = lower value 0.982 | locus YMR125W, strain sto1, stronger effect = lower value 0.985 | locus YMR129W, stronger effect = lower value 0.99 | locus YMR205C, strain PFK2, stronger effect = lower value 1.01 | locus YMR223W, strain ubp8, stronger effect = lower value 0.994 | locus YMR231W, strain pep5, stronger effect = lower value 0.981 | locus YMR263W, strain SAP30, stronger effect = lower value 0.985 | locus YMR307W, strain GAS1, stronger effect = lower value 1.04 | locus YNL067W, strain RPL9B, stronger effect = lower value 0.961 | locus YNL071W, strain lat1, stronger effect = lower value 0.995 | locus YNL128W, strain TEP1, stronger effect = lower value 0.993 | locus YNL153C, strain GIM3, stronger effect = lower value 0.994 | locus YNL183C, strain NPR1, stronger effect = lower value 0.934 | locus YNL209W, strain ssb2, stronger effect = lower value 0.979 | locus YNL233W, strain BNI4, stronger effect = lower value 0.997 | locus YNL248C, strain rpa49, stronger effect = lower value 0.979 | locus YNL250W, strain rad50, stronger effect = lower value 0.932 | locus YNL271C, strain bni1, stronger effect = lower value 0.987 | locus YNL298W, strain CLA4, stronger effect = lower value 1 | locus YNL307C, strain MCK1, stronger effect = lower value 0.983 | locus YNL322C, strain KRE1 (second series), stronger effect = lower value 0.959 | locus YNL322C, strain KRE1, stronger effect = lower value 0.997 | locus YNR049C, strain mso1, stronger effect = lower value 0.956 | locus YNR052C, strain pop2, stronger effect = lower value 0.994 | locus YOL006C, strain TOP1, stronger effect = lower value 0.922 | locus YOL012C, strain htz1 0.665 | locus YOL147C, strain pex11, stronger effect = lower value 0.998 | locus YOR001W, strain rrp6, stronger effect = lower value 0.995 | locus YOR061W, strain CKA2, stronger effect = lower value 1.01 | locus YOR069W, strain VPS5, stronger effect = lower value 1 | locus YOR070C, strain gyp1, stronger effect = lower value 0.992 | locus YOR080W, strain dia2, stronger effect = lower value 0.961 | locus YOR083W, strain WHI5, stronger effect = lower value 0.975 | locus YOR106W, strain vam3, stronger effect = lower value 1.01 | locus YOR136W, strain idh2, stronger effect = lower value 0.985 | locus YOR144C, strain elg1, stronger effect = lower value 1.01 | locus YOR184W, strain ser1, stronger effect = lower value 0.988 | locus YOR231W, strain MKK1, stronger effect = lower value 1.04 | locus YOR265W, strain rbl2, stronger effect = lower value 0.984 | locus YOR270C, strain vph1, stronger effect = lower value 0.988 | locus YOR290C, strain snf2, stronger effect = lower value 0.973 | locus YOR316C, strain cot1, stronger effect = lower value 0.992 | locus YPL051W, strain arl3, stronger effect = lower value 0.986 | locus YPL078C, strain atp4, stronger effect = lower value 0.97 | locus YPL106C, strain sse1, stronger effect = lower value 0.939 | locus YPL240C, strain hsp82, stronger effect = lower value 0.992 | locus YPL256C, strain CLN2, stronger effect = lower value 1.01 | locus YPR119W, strain clb2, stronger effect = lower value 0.994 | locus YPR141C, strain kar3, stronger effect = lower value 0.991 | locus YPR163C, strain tif3, stronger effect = lower value 1 | locus YPR167C, strain met16, stronger effect = lower value 0.989 | strain wtn01, stronger effect = lower value 0.974
